# About 3,300 (8.5%) of roughly 39,000 compounds were called active. This is one part of a sample in which actives are shown more often than they occur.
# Test system: HepG2
# Test: cytotoxicity call (relative viability < 0.9)
# Settings: 10 µM
row,Compound,cytotoxicity call
1,C[C@@H]1CCCCO[C@H](CN(C)Cc2ccccc2)[C@H](C)CN([C@H](C)CO)C(=O)c2cc(NC(=O)Nc3ccc(C(F)(F)F)cc3)ccc2O1,active
2,CNC[C@@H]1OCCCC[C@@H](C)Oc2ccc(NS(=O)(=O)c3cn(C)cn3)cc2C(=O)N([C@H](C)CO)C[C@@H]1C,inactive
3,C[C@H](CO)N1C[C@H](C)[C@H](CN(C)Cc2ccc(-c3ccccc3)cc2)Oc2c(NC(=O)c3ccncc3)cccc2C1=O,inactive
4,CCc1nc2c(OCC(=O)c3ccc(Cl)cc3Cl)cccn2c1N(C)C(=O)COc1ccccc1,active
5,Cc1ccc(S(=O)(=O)Nc2ccc3c(c2)C(=O)N([C@@H](C)CO)C[C@@H](C)[C@@H](CN(C)C(=O)CCC(F)(F)F)OCCCC[C@@H](C)O3)cc1,inactive
6,CCCCC(=O)OC1CCC2C3CCc4cc(O)ccc4C3CCC12C (stereo not given),inactive
7,CO[C@@H]1CN(C)C(=O)c2cc(NC(=O)C3CCCC3)ccc2OC[C@@H](C)N(C(=O)Nc2ccc(C(F)(F)F)cc2)C[C@H]1C,inactive
8,C[C@@H]1CN([C@H](C)CO)C(=O)Cc2cc(NC(=O)C3CCCCC3)ccc2O[C@@H]1CN(C)Cc1ccc(Cl)c(Cl)c1,inactive
9,COc1ccc(S(=O)(=O)Nc2ccc3c(c2)C(=O)N([C@@H](C)CO)C[C@@H](C)[C@@H](CN(C)C(=O)Nc2ccc(C(F)(F)F)cc2)OCCCC[C@@H](C)O3)cc1,active
10,O=C(C[C@H]1CC[C@@H]2[C@H](COC[C@H](O)CN2CC2CCOCC2)O1)N1CCOCC1,inactive
11,COC(=O)[C@@H]1CC(=O)N(C(C)C)C1,inactive
12,COc1ccc(NC(=O)Nc2ccc3c(c2)C(=O)N([C@H](C)CO)C[C@@H](C)[C@H](CN(C)CC2CCCCC2)O3)cc1,inactive
13,C[C@H](CO)N1C[C@H](C)[C@@H](CN(C)CC2CCCCC2)Oc2ccc(NC(=O)Cc3cn(C)c4ccccc34)cc2C1=O,inactive
14,C[C@@H]1CN([C@@H](C)CO)C(=O)Cc2cc(NS(=O)(=O)c3ccc(Cl)cc3)ccc2O[C@H]1CN(C)Cc1ccc(Oc2ccccc2)cc1,active
15,COCC#Cc1cnc2c(c1)C(=O)N([C@H](C)CO)C[C@H](C)[C@@H](CN(C)C(=O)c1cnccn1)O2,inactive
16,CNC1C(OC2C(OC3C(O)C(O)C(NC(=N)N)C(O)C3NC(=N)N)OC(C)C2(O)C=O)OC(CO)C(O)C1O.O=S(=O)(O)O (stereo not given) [STREPTOMYCIN SULFATE [5mM; 10% aq DMSO + 5mM ethanolamine] ],inactive
17,COc1ccc(S(=O)(=O)Nc2ccc3c(c2)C(=O)N([C@@H](C)CO)C[C@@H](C)[C@@H](CN(C)C(=O)Nc2ccc4c(c2)OCO4)OCCCC[C@H](C)O3)cc1,inactive
18,COc1cccc(NC(=O)N[C@@H]2CC[C@H](CC(=O)N3CCN(C)CC3)O[C@@H]2CO)c1,inactive
19,Cc1noc(C)c1S(=O)(=O)Nc1ccc2c(c1)C(=O)N([C@H](C)CO)C[C@H](C)[C@@H](CN(C)C(=O)Nc1cccc3ccccc13)OCCCC[C@H](C)O2,active
20,C[C@@H]1CN([C@@H](C)CO)S(=O)(=O)c2ccc(C3=CCCC3)cc2O[C@@H]1CN(C)C(=O)Cc1ccncc1,inactive
21,OC[C@@H](O)[C@@H](O)[C@@H](O)/C=N/Nc1ccccc1,inactive
22,C[C@H](CO)N1C[C@H](C)[C@H](CN(C)S(=O)(=O)c2ccccc2)Oc2c(NC(=O)c3cnccn3)cccc2C1=O,inactive
23,C[C@H](CO)N1C[C@H](C)[C@@H](CN(C)C(=O)NC2CCCCC2)OCc2ccccc2-c2c(n(C)c3ccccc23)C1=O,inactive
24,Nc1ncnc2c1ncn2CCO,inactive

row,Compound,cytotoxicity call
1,C[C@@H]1CN([C@H](C)CO)C(=O)c2cc(NC(=O)CCN3CCOCC3)ccc2O[C@H]1CN(C)C(=O)Nc1ccc2c(c1)OCO2,active
2,CC(C)NC(=O)N(C)C[C@@H]1OCCCC[C@H](C)Oc2ccc(NS(C)(=O)=O)cc2C(=O)N([C@H](C)CO)C[C@@H]1C,inactive
3,CO[C@H]1CN(C)C(=O)c2ccc(NC(=O)Nc3ccc(Cl)cc3)cc2OC[C@@H](C)N(C(=O)Nc2c(C)noc2C)C[C@@H]1C,inactive
4,C[C@@H]1CN([C@H](C)CO)C(=O)c2cc(NS(=O)(=O)c3ccc(Cl)cc3)ccc2O[C@@H](C)CCCCO[C@@H]1CN(C)Cc1ccc(C(F)(F)F)cc1,inactive
5,COc1ccc(S(=O)(=O)Nc2cccc3c2O[C@H](CN(C)S(=O)(=O)c2cccs2)[C@@H](C)CN([C@H](C)CO)C3=O)cc1,inactive
6,COc1ccc(NC(=O)Nc2ccc3c(c2)C(=O)N([C@@H](C)CO)C[C@@H](C)[C@@H](CN(C)Cc2ccc(-c4ccccc4)cc2)O3)cc1,active
7,CCc1cc(=O)oc2c(C)c(O[C@@H]3O[C@H](CO)[C@@H](O)[C@H](O)[C@H]3O)ccc12,inactive
8,C[C@H](CO)N1C[C@H](C)[C@H](CN(C)C(=O)Nc2cccc3ccccc23)Oc2ccc(NC(=O)NC3CCCCC3)cc2CC1=O,inactive
9,C[C@H](CO)N1C[C@H](C)[C@H](CN(C)C(=O)Nc2ccc3c(c2)OCO3)Oc2ccc(NC(=O)c3ccncc3)cc2CC1=O,inactive
10,CC(C)CC(=O)Nc1cncc(-c2ccc3[nH]nc(-c4nc5cncc(-c6cccc(F)c6)c5[nH]4)c3c2)c1,active
11,C[C@@H]1CN([C@@H](C)CO)C(=O)Cc2cc(NC(=O)Nc3ccc(F)cc3)ccc2O[C@@H]1CN(C)Cc1ccc(C(F)(F)F)cc1,active
12,Cc1ccc(S(=O)(=O)Nc2ccc3c(c2)C(=O)N([C@@H](C)CO)C[C@H](C)[C@@H](CN(C)Cc2ccc(Cl)c(Cl)c2)O3)cc1,inactive
13,COCCOC(=O)N1C(=O)[C@@]2(c3cc(C#CCNC(N)=O)ccc31)[C@H](C(=O)N1CCc3cc(OC)c(OC)cc3C1)[C@H]1C(=O)O[C@H](c3ccccc3)[C@H](c3ccccc3)N1[C@@H]2c1ccccc1OCCO,inactive
14,C[C@H](CO)N1C[C@H](C)[C@@H](CN(C)C(=O)c2ccccc2)OCCCC[C@H](C)Oc2ccc(NS(=O)(=O)c3ccccc3)cc2C1=O,inactive
15,Cc1ccc(S(=O)(=O)N2C[C@H](O)COC[C@@H]3O[C@@H](CC(=O)N[C@@H]4CCN(Cc5ccccc5)C4)CC[C@H]32)cc1,inactive
16,COc1cc2c3cc1Oc1cc(ccc1O)CC1c4c(cc(OC)c(O)c4Oc4ccc(cc4)CC3N(C)CC2)CC[N+]1(C)C.Cl.O.O.O.O.O.[Cl-] (stereo not given),inactive
17,C[C@H]1CN([C@@H](C)CO)C(=O)c2cccc(NS(=O)(=O)c3ccccc3)c2O[C@@H]1CN(C)Cc1ccc(-c2ccccc2)cc1,inactive
18,C[C@@H]1CN([C@@H](C)CO)C(=O)c2cc(-c3ccc(C(=O)N(C)C)cc3)cnc2O[C@@H]1CN(C)C(=O)CN(C)C,inactive
19,COC(=O)C1(C)CCCC2(C)c3ccc(O)c(C(C)C)c3CCC12 (stereo not given),active
20,C[C@H](CO)N1C[C@H](C)[C@H](CN(C)Cc2ccc(C(=O)Nc3ccccc3N)cc2)Oc2ccc(NC(=O)C3CCCCC3)cc2CC1=O,inactive
21,CO[C@@H](CN(C)S(=O)(=O)c1ccc(C)cc1)[C@H](C)CN([C@H](C)CO)S(=O)(=O)c1cccc(Cl)c1,inactive
22,Cc1noc(C)c1NC(=O)Nc1ccc2c(c1)CC(=O)N([C@H](C)CO)C[C@@H](C)[C@@H](CN(C)Cc1ccc(Cl)c(Cl)c1)O2,inactive
23,Cc1noc(C)c1NC(=O)N(C)C[C@H]1OCCCC[C@@H](C)Oc2ccc(NC(=O)CCC(F)(F)F)cc2C(=O)N([C@H](C)CO)C[C@H]1C,inactive
24,C[C@H]1CN([C@@H](C)CO)S(=O)(=O)c2ccc(C#Cc3ccncc3)cc2O[C@@H]1CN(C)C(=O)C1CCC1,inactive

row,Compound,cytotoxicity call
1,COc1ccc(S(=O)(=O)Nc2cccc3c2O[C@@H](CN(C)C(=O)Nc2c(C)noc2C)[C@H](C)CN([C@@H](C)CO)C3=O)cc1,inactive
2,O=C(O)c1cc(O)ccc1O [listing 2 of 2 here],inactive
3,COc1ccc2c(c1)OC1COc3cc(OC)c(OC)cc3C1C2=O (stereo not given),active
4,C[C@@H]1CN([C@@H](C)CO)C(=O)c2cc(NC(=O)CCCN(C)C)ccc2O[C@@H]1CN(C)S(=O)(=O)c1ccccc1,inactive
5,Cc1ncsc1-c1ccc(CNC(=O)[C@@H]2C[C@@H](O)CN2C(=O)[C@H](C(C)C)N2Cc3ccccc3C2=O)cc1,inactive
6,C=CCOC(=O)[C@@H]1[C@H]2C(=O)O[C@H](c3ccccc3)[C@H](c3ccccc3)N2[C@H](c2ccc(OCCOC(=O)[C@H]3C[C@H]4C(=O)N[C@@H](CC(C)C)C(=O)N4[C@H]3c3cccc(OCCO)c3)cc2)[C@@]12C(=O)Nc1ccccc12,inactive
7,COC(=O)[C@H](Cc1ccccc1)NC(=O)[C@@H](N)CC(=O)O,inactive
8,C=CCC[C@@H](Cc1ccc(F)cc1)C(=O)OC[C@@H](NC(=O)[C@@H](CC=C)CC(=O)N(CCO)Cc1ccccc1)C(C)(C)C,inactive
9,CCS(=O)(=O)N1C[C@]2(CN(C2)C(=O)CN2CCOCC2)c2c(n(c3cc(ccc23)OC)C)[C@H]1CO,inactive
10,Cc1noc(C)c1S(=O)(=O)N(C)C[C@@H]1Oc2ccc(NS(=O)(=O)c3ccccc3)cc2C(=O)N([C@H](C)CO)C[C@@H]1C,inactive
11,C[C@@H]1CN([C@H](C)CO)C(=O)c2cc(-c3ccncc3)cnc2O[C@@H]1CN(C)S(=O)(=O)c1ccc(F)cc1,inactive
12,C[C@@H]1CCCCO[C@@H](CN(C)C(=O)Nc2ccc3c(c2)OCO3)[C@H](C)CN([C@H](C)CO)C(=O)c2cc(NC(=O)Nc3ccccc3)ccc2O1,active
13,O=C(N[C@@H]1CC[C@@H](CCn2cc(C3(O)CCCC3)nn2)O[C@H]1CO)C1CCOCC1,inactive
14,O=C(O)c1cc(O)ccc1O [listing 1 of 2 here],inactive
15,Cn1c(=O)c(=O)n(C)c2cc(S(=O)(=O)CCC(=O)NCc3ccccc3)ccc21,inactive
16,C[C@@H]1CN([C@H](C)CO)C(=O)c2cc(C#CCN(C)C)cnc2O[C@@H]1CN(C)C(=O)Nc1cccc(F)c1,inactive
17,C[C@H](CO)N1C[C@H](C)[C@@H](CN(C)Cc2ccc(-c3ccccc3)cc2)Oc2ccc(NC(=O)Cc3cn(C)c4ccccc34)cc2C1=O,inactive
18,COc1ccc2c3c([nH]c2c1)[C@@H](CO)N(CC1CCCC1)C[C@]13CCN(CC1)C(=O)c1ccc(cc1)F,inactive
19,C[C@@H]1CN([C@H](C)CO)C(=O)Cc2cc(NC(=O)Nc3ccc(C(F)(F)F)cc3)ccc2O[C@@H]1CN(C)S(=O)(=O)c1ccc(Cl)cc1,active
20,C[C@H]1CCCCO[C@@H](CN(C)S(=O)(=O)c2cn(C)cn2)[C@@H](C)CN([C@@H](C)CO)C(=O)c2cc(NC(=O)Nc3ccc(C(F)(F)F)cc3)ccc2O1,active
21,CC(C)NC(=O)Nc1ccc2c(c1)C(=O)N([C@H](C)CO)C[C@H](C)[C@H](CN(C)S(=O)(=O)c1cccs1)O2,inactive
22,C[C@@H]1CN([C@H](C)CO)S(=O)(=O)c2ccc(C#Cc3ccc(F)cc3)cc2O[C@H]1CN(C)C(=O)CN(C)C,active

# Reference: the antibiotic and cytotoxicity screens of Wong et al. (2023)
